# HIF-2a block: HIF-2a inhibition. 786-0 RCC cells HIF-2a reporter, luciferase luminescence, overnight. inhibition, % at 18.8 µM. 360,000 compounds, 0.72% hits;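 active = inhibition of the luminescence signal of 40% or more relative to plate controls, in a single-dose primary screen at 18.75 µM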
# MITF TRPM1 inh: MITF TRPM1 promoter inhibition in SK-MEL-5 cells | 330,000 compounds, 0.83% hits | inhibition, % at 12.5 µM | SK-MEL-5 TRPM1 promoter luciferase, 24 h;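 active = mean inhibition across replicates of 60% or more, whatever share of single replicates reaches that level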
# Shn3 inh set2: inhibitors of Schnurri-3 3'UTR reporter in osteoblasts. 360,000 compounds, 0.52% hits. Clone20 osteoblast Shn3 3'UTR firefly luciferase, 24 h. inhibition, % at 12.5 µM;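 active = mean inhibition of at least 75% with every replicate also reaching 75%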;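 note: 0% = median of neutral control wells and 100% = pilot-screen positive control compound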
# KKLEB cytotox: counter-screen for CF NF-kB inhibitors: cytotoxicity | 360,000 compounds, 0.36% hits | AID 602141 | KKLEB CF airway cells viability, ATPlite luminescence, overnight; stronger effect = lower value; cells stimulated with P. aeruginosa culture filtrate | activity change (cytotoxicity), % at 5 µM;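 active = corrected activity change at or below -50% at 5 µM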
# CF NFkB block: blocks PAF-induced NF-kB reporter in cystic fibrosis cells; 360,000 compounds, 0.86% hits; inhibition, % at 5 µM; KKLEB NF-kB-GFP reporter, GFP fluorescence overnight;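 active = at least 50% inhibition at 5 µM, scaled per plate between neutral and stimulator controls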;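 note: PAF is a Pseudomonas aeruginosa culture filtrate used as stimulus; plate controls were PAF-stimulated DMSO wells for no effect and unstimulated DMSO wells for full effect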
# Peg3 prom inh: reduces Peg3 promoter-driven luciferase expression in HeLa. 360,000 compounds, 1.7% hits. HeLa PEG-Prom luciferase reporter, luminescence, overnight. inhibition, % at 20 µM;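 active = inhibition of at least 50% at 20 µM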
# * = called active by the depositor; ? = inconclusive; . = not tested or not shown. Sampled rows, rich in hits. Any-hit rate of the full collection: about 2.8%.
SMILES,HIF-2a block,MITF TRPM1 inh,Shn3 inh set2,KKLEB cytotox,CF NFkB block,Peg3 prom inh
COc1ccc(-c2nc3ccccc3n2Cc2ccc(C)cc2)cc1,-105.9,-13.7,-20.4,-1.6,-0.1,-37.3
Oc1ccc(CN2CCN(Cc3ccccc3)CC2)c2cccnc12,13.7,27.8,35.4,-4.4,-9.5,-24.5
CSc1cccc(CN2CCC(CO)(Cc3cccc(C(F)(F)F)c3)CC2)c1,17.4,0.0,49.4,-16.3,30.1,52.2*
O=C(O)c1ccc(NC2=C/C(=N/S(=O)(=O)c3cccs3)c3ccccc3C2=O)cc1,13.4,.,17.5,-20.8,87.3*,-4.0
Cc1ccc(-n2c(-c3ccc(Br)cc3)c[n+]3c2CCc2ccc4cccnc4c2-3)cc1,9.6,97.7*,91.1*,-51.9*,19.7,64.0*
COc1ccc(-n2c(-c3ccc(Br)cc3)c[n+]3c2CCc2ccccc2-3)cc1,13.8,97.5*,?,-36.1,19.5,19.0
COc1ccc(/C=N/Nc2nc(Nc3ccccc3)nc(N3CCCC3)n2)cc1[N+](=O)[O-],-6.6,57.5,13.1,7.3,-19.3,60.2*
Cc1ccc(/C=C/C(=O)c2ccccc(=O)c2O)c(C)c1,35.8,0.4,43.1,1.1,-28.7,-78.2
O=C(CNCc1cccs1)Nc1ccc(N2CCCCCC2)cc1,-56.1,-5.8,5.0,-12.7,-6.9,-12.9
Cc1cc(C)n2c(=O)c3ccc(Cl)cc3nc2c1C#N,-17.8,9.7,-4.1,-0.2,-78.9,7.9
O=C(CSc1nnc2ccc(-c3cccnc3)nn12)Nc1ccccc1,18.5,-3.8,6.0,-6.2,-5.6,-4.5
CC1CCCC(NC(=O)NC(=O)CCl)C1C (configuration not stated),6.7,71.1*,-1.4,-8.6,15.5,51.4*
COc1ccccc1N1C(=O)c2cccnc2C1=O,18.4,1.9,0.5,-6.6,-12.1,8.1
CCOc1ccc(NC(=S)NNc2ccnc3cc(Cl)ccc23)cc1,0.4,25.8,53.2,14.1,-16.1,2.2
COc1ccccc1CN1CC(C(=O)NCCn2ccc(C)n2)CCC1=O (configuration not stated),-40.1,-0.6,6.1,3.6,-6.3,-24.9
CCOc1ccc(NC(=O)c2ccccc2OCC(=O)c2ccc(C)cc2)cc1,3.6,-25.7,11.8,-53.0*,42.8,-1.5
CSc1ccc(CN2CCc3c([nH]c4ccccc34)C2)cc1,20.7,18.2,16.7,-9.1,-11.9,20.4
CCN(CC(=O)NCc1ccc(F)cc1)C(=O)c1cccnc1SC,12.3,1.0,8.3,2.4,-3.0,13.8
COc1ccc(Cn2c(-c3ccc(C)cc3)c[n+]3ccccc23)cc1,-5.8,77.7*,76.2,-7.9,21.8,3.4
CCCCn1c(N)c(-c2nc3ccccc3s2)c2c([N+](=O)[O-])nn(CC)c(=O)c21,1.2,-5.3,0.3,-54.9*,44.9,19.6
NC(=S)NN=C1c2ccccc2-c2c(F)c(F)c(F)c(F)c21,13.4,14.9,-2.5,-25.0,9.0,96.5*
COc1ccc(C(=O)N/C(=C/c2ccc(Cl)cc2)C(=O)Nc2ccc(C(=O)O)cc2)cc1,12.3,-4.5,6.4,-5.6,1.4,21.6
Cc1ccc(NC(=O)c2ccc(NCCc3ccccc3)c([N+](=O)[O-])c2)cc1F,5.7,18.2,10.3,-50.3*,45.5,19.0
CCN1C(=O)[C@H]2[C@H]3CN=C(SCC4CC4)N3[C@@](CC)(C(=O)OC)[C@H]2C1=O,9.6,6.6,-7.7,-6.8,10.9,6.4
Cc1ccccc1N=CC1=C(O)c2ccccc2C1=O,-13.0,45.6,23.7,-59.6*,-42.6,18.7
SMILES,HIF-2a block,MITF TRPM1 inh,Shn3 inh set2,KKLEB cytotox,CF NFkB block,Peg3 prom inh
O=C1/C(=C/c2cccc(Br)c2)SC(=S)N1CCC(=O)N(CCO)c1ccccc1,32.1,-16.3,-15.8,12.1,25.1,56.0*
CCCCN(C(=O)C1CC(=O)N(Cc2ccc(C)cc2)C1)c1c(N)n(CCCC)c(=O)[nH]c1=O (configuration not stated),5.6,9.2,-16.5,-4.2,2.8,-16.6
C[C@H](CO)N1C[C@H](C)[C@H](CN(C)C(=O)c2ccccc2)OCc2cnnn2CCCC1=O,10.4,.,3.4,8.5,-18.2,5.4
COc1ccc(S(=O)(=O)N2CCN(C(=O)c3ccco3)CC2)cc1C(C)(C)C,21.0,-0.4,2.2,-4.8,14.0,20.9
CCOc1cc(/C=C2\CN(C)C/C(=C\c3ccc(O)c(OCC)c3)C2=O)ccc1O,91.6*,102.5*,96.1*,-9.3,63.3*,102.8*
COc1cccc(C(=O)Nc2cccc(-c3nc4ncccc4o3)c2C)c1,-52.9,2.4,-3.3,-0.4,-16.8,-75.6
Cc1ccc(S(=O)(=O)c2cn(C)c3cc(N4CCN(C)CC4)c(F)cc3c2=O)c(C)c1,18.0,18.5,6.7,-12.5,5.1,75.5*
CCN(C(=O)C1CC1)C1CCS(=O)(=O)C1 (configuration not stated),9.6,-13.4,10.6,2.2,-17.0,0.1
O=[N+]([O-])c1cc([N+](=O)[O-])c2cc(-c3cccnc3)[nH]c2c1,18.9,18.2,28.9,-7.1,-89.6,29.9
Cc1ccnc(NC(c2ccccc2)c2ccc3cccnc3c2O)c1 (configuration not stated),15.6,30.7,38.7,-25.7,-5.0,20.6
O=C(Nc1ccc(Cl)c([N+](=O)[O-])c1)C(Sc1ccccc1)c1ccccc1 (configuration not stated),17.9,-3.6,47.1,-7.7,49.8,52.9*
COc1ccccc1C(=O)NNC(=S)NC(=O)c1sc2ccccc2c1Cl,-34.0,37.7,5.5,-56.5*,47.6,13.8
CCOC(=O)c1ccc(N2C(=O)c3n[nH]c(-c4ccco4)c3C2c2ccc([N+](=O)[O-])cc2)cc1 (configuration not stated),20.1,20.2,22.6,-5.2,-9.8,60.0*
CC(=O)Oc1c(C)cc(Cl)cc1C(=O)Nc1ccc([N+](=O)[O-])cc1Cl,-157.4,53.2,77.6,-78.1*,62.6*,-13.4
Cc1ccc(C)c(NC(=O)CN(C)C(=O)c2ccccc2OCc2ccccc2Cl)c1,5.6,-3.6,-0.1,1.5,-1.2,20.0
CN(C)CCCN(C(=O)c1ccc([N+](=O)[O-])s1)c1nc2cc3c(cc2s1)OCCO3,16.8,66.9*,20.3,23.6,-5.4,-63.7
CCOC(=O)c1c(C2CC2)csc1NC(=O)COC(=O)c1cnc(Cl)c(Cl)c1,-4.3,8.7,-17.4,6.3,-2.9,102.1*
CCCC(=O)Nc1nnc(S(=O)(=O)N(CC)c2ccccc2)s1,17.9,9.8,-3.7,9.1,7.9,-2.8

# Screening results from PubChem.
